The source of these data is the supplement of paper PMC7156485.

± gives the standard deviation of the averaged measurements.
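Throughout, for H1.0 immunofluorescence intensity relative to DMSO: TDF is a line of transformed human dermal fibroblasts of mesenchymal origin.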
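Throughout, for cell number relative to DMSO: TDF denotes transformed human dermal fibroblasts of mesenchymal origin.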

The first experiment deals with TDF. As to the kind of experiment: cell number relative to DMSO (% of DMSO); higher = more cells (less growth inhibition / toxicity). To be noted: concentration: 10 µM; 24 h. The procedure, abridged: (§1)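 Cells were seeded at 800 per well in 384-well plates with RPMI containing 10% FBS; both HCC1569 and TDF lines were used. Compounds were added at 10 µM for 24 h at 37 °C, in triplicate, before fixation in 3.7% formaldehyde and staining with a rabbit anti-H1.0 antibody, an AlexaFluor 647 secondary and DAPI. H1.0 nuclear intensity or cell number is reported as percent of the plate control using the median of replicates, and HCC1569 values were smoothed for positional effects.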
Consider `Brc1c(NC2=NCCN2)ccc2nccnc12`, for which the cell number turned out to be 102.

`CN(C)CCC(CSc1ccccc1)Nc1ccc(S(=O)(=O)NC(=O)c2ccc(N3CCN(Cc4ccccc4-c4ccc(Cl)cc4)CC3)cc2)cc1[N+](=O)[O-]` (centres undefined) registered a cell number of 106.

As for `CCC=CCC=CCC=CCC=CC=CC(O)CCCC(=O)O` (racemic), the cell number came to 94.7.

As to `CCCCCC(O)C=CC1C(O)CC2OC(=CCCCC(=O)[O-])CC21.[Na+]` (centres undefined) [Prostaglandin I2 Na], the cell number was determined as 98.1.

Regarding `O=C(c1cc2cc(O)ccc2[nH]1)c1cc2cc(O)ccc2[nH]1` [Flt-3 Inhibitor II], the cell number turned out to be 73.

The compound `Cc1nc2c([nH]1)c(=O)n(C)c(=O)n2Cc1ccco1` [Furafylline] registered a cell number of 107 ± 11.

On to `CC(C)NCC(O)COc1ccc(CCOCC2CC2)cc1.Cl` (centres undefined) [Betaxolol hydrochloride], for which the cell number worked out at 122.

As to `CN(CCOc1ccc(CC2SC(=O)NC2=O)cc1)c1ccccn1.O=C(O)C=CC(=O)O` (centres undefined) [Rosiglitazone maleate], the cell number amounted to 113.

As for `CC(=O)CCCCn1c(=O)c2c(ncn2C)n(C)c1=O` [Pentoxifylline], the cell number turned out to be 106 ± 5.2.

For `CC(=O)OCC(CCn1cnc2cnc(N)nc21)COC(C)=O` [Famciclovir], the cell number is 97.4.

Compound `O=C(O)c1ccccc1C(=O)Nc1ccc(-c2ccccc2)cc1` [2-[([1,1'-biphenyl]-4-ylamino)carbonyl]benzoic acid] displayed a cell number of 99.9.

As for `COc1ccc(C=CC(=O)Nc2ccccc2C(=O)O)cc1OC` [Tranilast], the cell number stood at 103 ± 4.7.

`O=C(COc1ccc(C(=O)c2ccccc2)cc1)NC1CCN(Cc2ccccc2)CC1` [2-(4-benzoylphenoxy)-N-(1-benzyl-4-piperidinyl)acetamide] gave a cell number of 78.3.

The compound `COC(C)(C)CCCC(C)CC=CC(C)=CC(=O)O` (centres undefined) [Methoprene acid] came in with a cell number of 91.9.

`CCCCCC=CCC=CCCCCCCCC(=O)NCC(=O)O` [N-Linoleoylglycine] showed a cell number of 101.

The compound `CCCCC(=O)O[C@]1(C(=O)CO)[C@@H](C)C[C@H]2[C@@H]3CCC4=CC(=O)C=C[C@]4(C)[C@@]3(F)[C@@H](O)C[C@@]21C` showed a cell number of 106.

Turning to `COc1cc(Nc2c(C#N)cnc3cc(OCCCN4CCN(C)CC4)c(OC)cc23)c(Cl)cc1Cl` [Bosutinib], the cell number stood at 7.38.

`Nc1ncnc2c1ncn2C1CCCO1` (centres undefined) came in with a cell number of 96.4.

The compound `CCCCCC=CCC(O)C=CC=CC=CC(O)CCCC(=O)O` [5(S),12(R)-DIHETE all trans] had a cell number of 97.

A further experiment concerns TDF. Put plainly: H1.0 immunofluorescence intensity relative to DMSO (% of DMSO); higher = stronger H1.0 induction, active = 120 or more. The conditions noted are these: concentration: 10 µM; 24 h. The essentials:
as §1
For the compound `O=C1Cc2c([nH]c3ccc([N+](=O)[O-])cc23)-c2ccccc2N1` [Alsterpaullone], the H1.0 immunofluorescence intensity is 92.9 (inactive).

With `O=C1c2ccccc2-c2n[nH]c3cccc1c23`, the H1.0 immunofluorescence intensity was 92 (inactive).

For the compound `CC1COc2c(N3CCN(C)CC3)c(F)cc3c(=O)c(C(=O)O)cn1c23` (centres undefined) [Ofloxacin], the H1.0 immunofluorescence intensity was 95 (inactive).

`CCCCCCCCCCCCCCCC(=O)OCC=C(C)C=CC=C(C)C=CC1=C(C)CCCC1(C)C` [Retinyl palmitate]: the H1.0 immunofluorescence intensity was 93.8 (inactive).

In the case of `CCOC(=O)OC(C)OC1=C(C(=O)Nc2ccccn2)N(C)S(=O)(=O)c2ccccc21` (centres undefined) [Ampiroxicam], the H1.0 immunofluorescence intensity is 99.6 (inactive).

As for `Nc1cc(=O)nc(N)[nH]1` [2,6-Diamino-4-pyrimidinone], the H1.0 immunofluorescence intensity was 93.6 (inactive).

In the case of `CS(=O)(=O)O.O=C1Nc2ccc(-c3cccnc3)cc2C1=Cc1ccc[nH]1` [JAK3 Inhibitor VI], the H1.0 immunofluorescence intensity is 108 (inactive).

Consider `COc1cc(CC(=O)O)ccc1O` [4-Hydroxy-3-methoxyphenylacetic acid], for which the H1.0 immunofluorescence intensity is 102 (inactive).

As to `Cl.Cl.Fc1ccc(C(c2ccc(F)cc2)N2CCN(CC=Cc3ccccc3)CC2)cc1` [Flunarizine.2HCl], the H1.0 immunofluorescence intensity is 92.2 (inactive).

Turning to `O=c1cc(-c2ccc(O)c(O)c2)oc2cc(O)cc(O)c12` [Luteolin], the H1.0 immunofluorescence intensity was 124 (active).

Take `COC1C(OC(N)=O)C(O)C(Oc2ccc3c(O)c(NC(=O)c4ccc(O)c(CC=C(C)C)c4)c(=O)oc3c2C)OC1(C)C.[Na+]` (centres undefined) [Novobiocin.Na]: the H1.0 immunofluorescence intensity was 95.7 (inactive).

For the compound `CC1CCc2c(N3CCC(O)CC3)c(F)cc3c(=O)c(C(=O)O)cn1c23` (centres undefined) [Nadifloxacin], the H1.0 immunofluorescence intensity is 98.7 (inactive).

`C[N+]1(CCCCC[N+]2(C)CCCC2)CCCC1.O=C([O-])C(O)C(O)C(=O)O.O=C([O-])C(O)C(O)C(=O)O` [Pentolinium di[L(+)-tartrate]]: the H1.0 immunofluorescence intensity is 92.6 (inactive).

As for `O=C(Nc1cccc(C(=O)Nc2ccc(S(=O)(=O)[O-])c3cc(S(=O)(=O)[O-])cc(S(=O)(=O)[O-])c23)c1)Nc1cccc(C(=O)Nc2ccc(S(=O)(=O)[O-])c3cc(S(=O)(=O)[O-])cc(S(=O)(=O)[O-])c23)c1.[Na+].[Na+].[Na+].[Na+].[Na+].[Na+]`, the H1.0 immunofluorescence intensity was 93.4 (inactive).

Take `CSc1nc(-c2ccnc(NC(C)c3ccccc3)c2)c(-c2ccc(F)cc2)[nH]1` (centres undefined) [p38 MAP Kinase Inhibitor III]: the H1.0 immunofluorescence intensity was 95.2 (inactive).

As for `CCC1=C(C)CN(C(=O)NCCc2ccc(S(=O)(=O)NC(=O)NC3CCC(C)CC3)cc2)C1=O` (centres undefined) [Glimepiride], the H1.0 immunofluorescence intensity was 93.1 (inactive).

As for `CN1CCN(c2c(F)cc3c(=O)c(C(=O)O)cn(CCF)c3c2F)CC1` [Fleroxacin], the H1.0 immunofluorescence intensity is 102 (inactive).

For the compound `CC(C)CC(NC(=O)C1OC1C(=O)O)C(=O)NCCCCN=C(N)N` (centres undefined), the H1.0 immunofluorescence intensity is 97.7 (inactive).

`Cl.NCC1OC(C23CC4CC(CC(C4)C2)C3)Cc2c1ccc(O)c2O` (centres undefined): the H1.0 immunofluorescence intensity is 102 (inactive).

Regarding `CC[C@H](C(=O)Nc1ccccc1N1CCCC1)c1ccccc1` [(2S)-2-Phenyl-N-[2-(1-pyrrolidinyl)phenyl]butanamide], the H1.0 immunofluorescence intensity is 96.1 (inactive).

For `Cc1cccc(-c2[nH]ncc2-c2ccc3ncccc3n2)n1`, the H1.0 immunofluorescence intensity is 94.9 (inactive).

With `Brc1c(NC2=NCCN2)ccc2nccnc12`, the H1.0 immunofluorescence intensity is 90.2 (inactive).

Turning to `CN(C)CCC(CSc1ccccc1)Nc1ccc(S(=O)(=O)NC(=O)c2ccc(N3CCN(Cc4ccccc4-c4ccc(Cl)cc4)CC3)cc2)cc1[N+](=O)[O-]` (centres undefined), the H1.0 immunofluorescence intensity is 110 (inactive).

With `CCC=CCC=CCC=CCC=CC=CC(O)CCCC(=O)O` (racemic), the H1.0 immunofluorescence intensity was 103 (inactive).

Take `CCCCCC(O)C=CC1C(O)CC2OC(=CCCCC(=O)[O-])CC21.[Na+]` (centres undefined) [Prostaglandin I2 Na]: the H1.0 immunofluorescence intensity is 94.1 (inactive).

As for `O=C(c1cc2cc(O)ccc2[nH]1)c1cc2cc(O)ccc2[nH]1` [Flt-3 Inhibitor II], the H1.0 immunofluorescence intensity is 99.9 (inactive).

Regarding `Cc1nc2c([nH]1)c(=O)n(C)c(=O)n2Cc1ccco1` [Furafylline], the H1.0 immunofluorescence intensity was 94.5 (inactive).

Turning to `CC(C)NCC(O)COc1ccc(CCOCC2CC2)cc1.Cl` (centres undefined) [Betaxolol hydrochloride], the H1.0 immunofluorescence intensity was 95.4 (inactive).

As for `CN(CCOc1ccc(CC2SC(=O)NC2=O)cc1)c1ccccn1.O=C(O)C=CC(=O)O` (centres undefined) [Rosiglitazone maleate], the H1.0 immunofluorescence intensity was 92.5 (inactive).

With `CC(=O)CCCCn1c(=O)c2c(ncn2C)n(C)c1=O` [Pentoxifylline], the H1.0 immunofluorescence intensity was 92.8 (inactive).

Consider `CC(=O)OCC(CCn1cnc2cnc(N)nc21)COC(C)=O` [Famciclovir], for which the H1.0 immunofluorescence intensity was 99.2 (inactive).

In the case of `O=C(O)c1ccccc1C(=O)Nc1ccc(-c2ccccc2)cc1` [2-[([1,1'-biphenyl]-4-ylamino)carbonyl]benzoic acid], the H1.0 immunofluorescence intensity is 98.7 (inactive).

With `COc1ccc(C=CC(=O)Nc2ccccc2C(=O)O)cc1OC` [Tranilast], the H1.0 immunofluorescence intensity is 92.9 (inactive).

As to `O=C(COc1ccc(C(=O)c2ccccc2)cc1)NC1CCN(Cc2ccccc2)CC1` [2-(4-benzoylphenoxy)-N-(1-benzyl-4-piperidinyl)acetamide], the H1.0 immunofluorescence intensity is 118 (inactive).

For the compound `COC(C)(C)CCCC(C)CC=CC(C)=CC(=O)O` (centres undefined) [Methoprene acid], the H1.0 immunofluorescence intensity was 98 (inactive).

As for `CCCCCC=CCC=CCCCCCCCC(=O)NCC(=O)O` [N-Linoleoylglycine], the H1.0 immunofluorescence intensity is 96.8 (inactive).

`CCCCC(=O)O[C@]1(C(=O)CO)[C@@H](C)C[C@H]2[C@@H]3CCC4=CC(=O)C=C[C@]4(C)[C@@]3(F)[C@@H](O)C[C@@]21C`: the H1.0 immunofluorescence intensity is 87.6 (inactive).

For the compound `COc1cc(Nc2c(C#N)cnc3cc(OCCCN4CCN(C)CC4)c(OC)cc23)c(Cl)cc1Cl` [Bosutinib], the H1.0 immunofluorescence intensity is 135 (active).

As for `Nc1ncnc2c1ncn2C1CCCO1` (centres undefined), the H1.0 immunofluorescence intensity was 99 (inactive).

Turning to `CCCCCC=CCC(O)C=CC=CC=CC(O)CCCC(=O)O` [5(S),12(R)-DIHETE all trans], the H1.0 immunofluorescence intensity was 99.7 (inactive).
